This excerpt belongs to a sample that is enriched for hits.
DT40 TDP1 no CPT: qHTS for Inhibitors of human tyrosyl-DNA phosphodiesterase 1 (TDP1): qHTS in cells in absence of CPT. actives 15% (n = 420,000). DT40 Tdp1-/- hTDP1 cells, no CPT, ATP luminescence, 48 h. Potency, µM (series often up to 46.2 µM), for inactives: at the highest dose activity change, negative = growth inhibition, usual class: inhibitors; also: potency is read from the fitted curve at half-maximal effect; nearly all actives have a fitted effect of over 55% in size
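DT40 Tdp1-/-;hTDP1 cells, no CPT (DMSO vehicle only), 400 cells/well; compounds pin-transferred; ≥48 hr, 37 °C; CellTiter-Glo 30 min RT dark, luminescence read.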
HT1080 IDH1KD tx: toxicity to HT-1080 IDH1 knockdown cells (counter line); HT-1080 IDH1 knockdown viability, ATP luminescence, 48 h; Potency, µM (series often up to 46.1 µM), inactives show at the top dose activity, negative = toxicity, usual class: cytotoxic; actives 2% (n = 360,000); AID 686971;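 also: potency is read from the fitted curve at half-maximal effect; 0% = DMSO wells and -100% = cell-free medium wells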
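After a 2 h attachment period, IDH1KD HT-1080 cells took pin-transferred compound for 48 h at 37 °C; ATP-based luminescence after 10 min room-temperature reagent incubation reported viability.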
12-LOX inh: blocks human arachidonate 12S-lipoxygenase | P18054 | purified 12hLO, xylenol orange hydroperoxide absorbance | Potency, µM (highest dose often 108 µM), for the others: at the top dose activity change, negative = inhibition, most hits filed as inhibitors | actives 1.1% (n = 580,000) | AID 1671190; also: potency is read from the fitted curve at half-maximal effect
Target sequence (P18054 whole entry, looked up): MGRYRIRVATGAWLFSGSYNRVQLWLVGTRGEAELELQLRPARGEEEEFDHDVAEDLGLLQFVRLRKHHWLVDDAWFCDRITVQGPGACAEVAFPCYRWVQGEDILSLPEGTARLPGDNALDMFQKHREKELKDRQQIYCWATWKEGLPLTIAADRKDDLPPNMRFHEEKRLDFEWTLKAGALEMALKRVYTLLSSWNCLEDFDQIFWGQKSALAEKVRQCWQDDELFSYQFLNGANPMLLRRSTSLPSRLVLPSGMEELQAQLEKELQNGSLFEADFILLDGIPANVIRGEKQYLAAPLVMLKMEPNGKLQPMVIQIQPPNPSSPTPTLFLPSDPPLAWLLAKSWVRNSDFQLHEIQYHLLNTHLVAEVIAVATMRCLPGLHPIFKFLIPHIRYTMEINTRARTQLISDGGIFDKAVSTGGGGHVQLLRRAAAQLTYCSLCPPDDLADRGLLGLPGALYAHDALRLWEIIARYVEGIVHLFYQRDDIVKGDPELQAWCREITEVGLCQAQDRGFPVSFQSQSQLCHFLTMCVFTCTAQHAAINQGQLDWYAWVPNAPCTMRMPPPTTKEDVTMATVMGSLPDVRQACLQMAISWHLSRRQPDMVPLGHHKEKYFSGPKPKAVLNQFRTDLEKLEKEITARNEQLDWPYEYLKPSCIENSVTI
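Purified human 12hLO (150 nM final) in 25 mM Hepes, 0.01% Triton X-100, pH 7.0 was preincubated 15 min at room temperature with compound. Then 40 uM arachidonic acid was added, 30 min. Hydroperoxide was read by Fe-XO absorbance ratio 573/405 nm.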
IL1B secr inh: inhibitors of inflammasome signaling (IL-1 beta secretion). AID 743279. THP-1 LPS/ATP IL-1B secretion, AlphaLISA, 16 h; stronger effect = lower value. actives 4.7% (n = 360,000). activity change, % at 57.5 µM; in the data active = activity change below about -50%; inconclusive = mostly about -30% to -49%
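Secreted IL-1B measured by AlphaLISA bead assay after 16 h compound exposure of THP-1 cells; compounds (final up to 57.5 uM) added 1 h before LPS (250 ng/mL) and ATP (1.25 mM) stimulation; lower signal means less secretion.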
TDP1 cell CPT: DT40-hTDP1 cell growth loss with CPT. actives 12% (n = 420,000). chicken DT40 Tdp1-/-;hTDP1 cells + 20 nM CPT, ATP luminescence, 48 h. Potency, µM (top dose mostly 46.2 µM), for the others: top-dose activity change, negative = growth inhibition, hits mostly inhibitors; also: potency is read from the fitted curve at half-maximal effect; nearly all actives have a fitted effect of over 55% in size
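Cell growth measured by CellTiter-Glo luminescence after a minimum 48 h, 37 C compound exposure with 20 nM CPT in Tdp1-knockout DT40 cells stably expressing hTDP1, seeded 400/well; qHTS titration format.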
HT1080-NT tox: kills 2HG-producing HT-1080-NT fibrosarcoma cells | actives 1.6% (n = 360,000) | HT-1080-NT fibrosarcoma viability, CellTiter-Glo ATP luminescence, 48 h | AID 686970 | Potency, µM (doses to about 46.1 µM), without a hit: at the top dose activity, negative = less viability, actives largely listed as cytotoxic;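 also: NT is the 2HG producing partner of a matched IDH1 knockdown line; potency is read from the fitted curve at half-maximal effect; 0% = DMSO-treated cells and -100% = media-only wells without cells; nearly all actives have a fitted effect of over 55% in size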
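Fibrosarcoma NT cells, 750 per well in 5% FBS RPMI, were exposed to compound for 48 hours. Viability: CellTiter-Glo luminescence.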
Numbers without * were called inactive; ? = inconclusive; . = not tested or not shown; [ ] = remark or other dose. Unless noted, calls follow the shape of the dose curve; as a rule, active = well fitted curve in the direction sought with a large enough effect; inconclusive = small, poorly fitted or top-dose-only effect, or another doubt; inactive = no such curve, though single readings can be large; an effect the other way counts as inactive or inconclusive. Unless noted, % is scaled to controls: 0 for no effect and ±100 for the full control effect.

SMILES	DT40 TDP1 no CPT	HT1080 IDH1KD tx	12-LOX inh	IL1B secr inh	TDP1 cell CPT	HT1080-NT tox
O=C(NCCc1ccc2c(c1)OCCO2)c1cc(S(=O)(=O)N2CCCC2)ccc1Cl	?	-1%	-3%	11	18µM*	10%
CCOc1cc(CNC(=O)C2CCN(c3nc4ccccc4[nH]3)CC2)cc(OCC)c1OCC	16µM*	.	-10%	.	21µM*	.
CCN(CC)c1ccc2c(C)c(Cl)c(=O)oc2c1	?	-4%	-22%	19	-2%	-12%
COc1cc2c(cc1C(=O)N1CCNCC(O)C1)CCC2 (configuration not stated)	.	.	10%	.	.	.
O=C(NCC1CC1)C(=O)Nc1ccc2cc[nH]c2c1	.	.	37%	.	.	.
N#Cc1ccccc1NC(=O)C(=O)NCC(c1cccnc1)N1CCc2ccccc21 (configuration not stated)	16µM*	.	-4%	.	21µM*	.
COC1(OC)N=C(N)C2(C#N)C(c3ccc4c(c3)OCO4)C12C#N (configuration not stated)	?	0%	-3%	-14	8.2µM*	-4%
COC/C=C/C1=CC2=CC(=O)C(C)(OC(=O)c3cnc4ccccc4n3)C(=O)C2=CN1Cc1ccc(OC)cc1 (configuration not stated)	?	0%	?	-60*	23µM*	-6%
Cc1no[n+]([O-])c1COc1ccc(/C=C2\NC(=S)NC2=O)cc1	-25%	-5%	-6%	-53*	-15%	-5%
CCC(CC)NC(=O)Cn1c(=O)c2c(ncn2CCOC)n(Cc2ccccc2)c1=O	.	.	-23%	.	.	.
Cc1ccccc1/C=C1\Sc2ccc(C(=O)N3CCN(c4ccccn4)CC3)cc2N(C)C1=O	1%	-15%	.	-22	-1%	0%
CCCCC(=O)NC1(C(F)(F)F)C(=O)N(Cc2ccccc2)C(C)=C1C(C)=O (configuration not stated)	.	.	-1%	.	.	.
CCc1nc2c(OCc3ccc(Cl)cc3)cccn2c1N(C)C(=O)c1ccccc1F	?	-21%	-6%	1	?	-8%
CC(=O)N(Cc1ccccc1)c1c(N)nc(N)[nH]c1=O	0%	13%	130%	-103*	8%	16%
O=C1S/C(=C\c2ccc(Cl)cc2)C(=O)N1CCn1cnnn1	?	0%	-8%	-62*	-8%	-4%
C[C@H](NC(=O)c1nc[nH]c1C(=O)NCC(=O)OCc1ccccc1)c1ccccc1	18µM*	-1%	8%	3	?	0%
COc1ccccc1C1=NN(C(=S)Nc2ccccc2)C(c2ccco2)C1 (configuration not stated)	?	-6%	?	8	?	-2%
Cc1ccc(S(=O)(=O)N2CCOCC2)cc1NC(=O)COC(=O)Cc1ccccc1	-18%	9%	9%	-3	7%	3%
C[n+]1ccc(/C=C/c2ccc(F)cc2)c2ccccc21	13µM*	.	.	.	8.9µM*	.
Cc1cccc(CN2CCC(C(=O)N3CCCCCCNC(=O)CC3)CC2)c1	.	.	15%	.	.	.
c1ccc2c(N3CCNCC3)nc(-c3ccoc3)nc2c1	1%	.	-20%	.	-5%	.
CNC(=O)c1[nH]cnc1C(=O)N[C@@H](CCCCNC(=O)OC(C)(C)C)C(=O)OC(C)(C)C	-12%	2%	13%	2	?	-1%
O=C1NC[C@@H](c2ccccc2)OC(=O)[C@H](Cc2ccc(F)cc2)C/C=C\C[C@@H]1CC(=O)N(CCO)Cc1ccccc1	23µM*	?	-4%	?	?	-28%
COc1ccc(S(=O)(=O)N2CCOCC2)cc1NC(=O)/C=C/c1ccc(F)cc1	-6%	3%	16%	-29	7%	9%
COc1cc(CN2CCC3(CCC(CNC(=O)c4ccccc4)O3)CC2)cc(OC)c1 (configuration not stated)	?	.	5%	.	10µM*	.
SMILES	DT40 TDP1 no CPT	HT1080 IDH1KD tx	12-LOX inh	IL1B secr inh	TDP1 cell CPT	HT1080-NT tox
O=C(NCC(c1cccnc1)N1CCN(c2ccccc2F)CC1)C(=O)Nc1ccc(F)cc1F (configuration not stated)	15µM*	.	5%	.	?	.
CC1C(=O)N(Cc2ccccc2F)c2ccccc2N1C(=O)c1c(F)cccc1F (configuration not stated)	18µM*	-13%	?	?	18µM*	-1%
CC1CCN(C(=O)Cn2c(=O)n(CCCCCC(=O)NCc3ccccc3Cl)c(=O)c3sccc32)CC1	10µM*	.	2%	.	?	.
C=CCSc1n[nH]c(-c2ccc(OCCC)cc2)n1	16µM*	8.9µM*	5%	-4	29µM*	7.1µM*
CCOc1ccc(-c2nnc(SCc3nnc(-c4ccccc4)o3)n2-c2ccccc2F)cc1	23µM*	-3%	0%	-4	16µM*	2%
CC(NC(=O)Nc1ccccc1C(F)(F)F)c1c(-n2cccc2)sc2c1CCCC2 (configuration not stated)	10µM*	.	-24%	.	?	.
CS(=O)(=O)c1ccc([C@@H](O)[C@@H](CO)NC(=O)C(Cl)Cl)cc1	3.7µM*	1%	26%	-1	5.8µM*	-21%
N#C/C(=C(/O)CSc1ccccn1)c1nc2ccccc2s1	?	0%	-14%	0	15µM*	-9%
O=C(OCc1ccccc1)C1CCCN1C(=O)c1ccccc1[N+](=O)[O-] (configuration not stated)	16µM*	?	-2%	-63*	15µM*	18%
Cc1ccc(C)c(C(=O)N2CC(C(=O)N(C)C)C3(CCOCC3)C2)c1 (configuration not stated)	.	.	58%	.	.	.
Cc1ccc(NC(=O)C2(C)CCN2C2Cc3ccccc3C2)cc1 (configuration not stated)	?	-26%	5%	35	?	?
CC1CCN(C(=O)CSc2nc(-c3ccc(F)cc3)cc(C(F)(F)F)n2)CC1	?	.	5%	.	21µM*	.
Cc1cccc(NC(=S)NCc2ccc3c(c2)cc(C)n3C)c1C	15µM*	-9%	35µM*	-4	12µM*	-2%
CCN1CCc2c(C#N)c(N3CCOCC3)nc(NCc3ccccc3)c2C1	?	-1%	?	44	?	7%
O=C(CCN1C(=O)c2ccccc2C1=O)Nc1cccc(O)c1	-11%	18%	0%	-5	11%	19%
Cc1cc(/C=C(\C#N)C(N)=O)c(C)n1-c1ccc(N2CCOCC2)c([N+](=O)[O-])c1	23µM*	-8%	-28%	0	23µM*	3%
COC(=O)[C@]12CCCCC=C1N(Cc1cccc3ccccc13)C(=O)[C@H](CC(=O)NCc1ccc(OC)c(OC)c1)C2	?	?	59%	?	?	?
CCc1nnc(NC(=O)CSc2nc3c([nH]c4ccccc43)c(=O)n2-c2cc(C)cc(C)c2)s1	16µM*	.	-1%	.	?	.
Cc1ccc(NC(=O)/C=C/c2ccccc2)c(Br)c1	?	.	-21%	.	?	.
